# In PubChem BioAssay AID1850 (Southern Research Specialized Biocontainment Screening …, 2009):
# Several values for one entry are separate records, joined by “and”; a condition that tells them apart may be missing. Equal values may be shown once. Hit rate of the full screen: of about 310,000 compounds, about 1,000 (0.32%) were called active. The rule behind the calls is not given here. Only a sample is shown. Potency and affinity values are given separately.
# Assay: PhoP regulon inhibitors, Salmonella typhi PhoP promoter GFP reporter, confirmatory (AID 1850);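 note: 0% = induced wells with vehicle and 100% = uninduced wells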
# Settings: fluorescence, 4 h, at 50 µM, hits give high values
row,Compound,inhibition
1,C=CCc1cc(Cl)ccc1OCCN1CC(C)OC(C)C1 (centres undefined),-16% (inactive)
2,Cn1c(-c2cccc([N+](=O)[O-])c2)cnc1NCc1ccc(C#N)cc1,-3.32% (inactive)
3,CC1(C)Cc2c(sc3c2c(N)nc(=S)n3Cc2ccccc2)CO1,-10.9% (inactive)
4,O=C(NCCC1=CCCCC1)c1cc(S(=O)(=O)N2CCOCC2)ccc1Cl,-3.59% (inactive)
5,Cc1ccc(S(=O)(=O)Nc2cc(C(=O)N3CCC4(CC3)OCCO4)ccc2N2CCCCC2)cc1,3.06% (inactive)
6,Cc1nc(SCC(=O)Nc2cc(Cl)ccc2[N+](=O)[O-])nc(C)c1C,1.39% (inactive)
7,O=C(CSc1nc2ccccc2[nH]1)N1CCN(C(=O)c2ccco2)CC1,-8.53% (inactive)
8,CCOc1ccc(CSC(=N)N)cc1Cl,20.5% (inactive)
9,CCCOc1ccc(CCCN=C(N)N)cc1Cl,22.8% (inactive)
10,CCOc1ccc(CSC(=N)N)cc1[N+](=O)[O-],-0.03% (inactive)
11,CCCCOc1ccc(CSC2=NCCN2)cc1[N+](=O)[O-],7.52% (inactive)
12,CCOc1ccc(CN=C(N)N=C(N)N)cc1Cl,20% (inactive)
13,CCCCOc1ccc(CSCCN)cc1Cl,12% (inactive)
14,CCCOc1ccc(CSC2=NCCN2)cc1[N+](=O)[O-],23.3% (inactive)
15,COc1ccc(CSC(=N)N)cc1[N+](=O)[O-],-11.2% (inactive)
16,Cc1cc(C(=O)Cn2nc(C(=O)O)c3ccccc3c2=O)c(C)n1-c1ccc(OC(F)F)cc1,-17.2% (inactive)
17,CCOC(=O)c1ccc(NC(=O)N2CCOCC2)cc1,9.07% (inactive)
18,O=C(CCN1C(=O)C2CC=C(Cl)CC2C1=O)N1CCCCC1 (centres undefined),4.62% (inactive)
19,O=C1c2ccccc2-c2nc3ccccc3n21,-6.73% (inactive) and -7.55% (inactive)
20,CCCOc1ccc(Br)cc1CSC(=N)N,20.4% (inactive)
21,CCOc1ccc(Br)cc1CSC(=N)N,-6.33% (inactive)
22,O=C(CN1C(=O)NC2(CCCC2)C1=O)Nc1ccc(S(=O)(=O)N2CCOCC2)cc1,-0.54% (inactive)
23,OCCNc1nc(Nc2ccccc2)nc(Nc2ccccc2)n1,-3.62% (inactive)
24,OCCNc1nc(-c2ccccc2)nc2ccccc12,16% (inactive)
25,O=C(NCCO)c1nc(NCCO)c2ccccc2n1,-2.84% (inactive)

row,Compound,inhibition
1,Cc1ccc(Nc2nc(N)c([N+](=O)[O-])c(NCCO)n2)cc1C,13.6% (inactive)
2,OCCNc1nc(Nc2ccccc2Cl)nc(N2CCCC2)n1,-6.06% (inactive)
3,Cc1cc(NCCO)c2ccccc2n1,-12.1% (inactive)
4,OCCNc1nc(Nc2ccc(O)cc2)nc2ccccc12,1.07% (inactive)
5,OCCNc1nc(NCc2ccccc2)c2ccccc2n1,-4.21% (inactive)
6,O=C(CSc1ccc2c(c1)OCCO2)NCc1ccccc1,6.58% (inactive)
7,CC(Sc1nnc(Nc2ccccc2)s1)C(=O)NC1CCCc2ccccc21 (centres undefined),9.25% (inactive)
8,O=C(COc1ccc(Br)cc1)N(CCO)CCO,-3.36% (inactive)
9,O=P(O)(Oc1ccccc1)OC(c1ccccc1)C(F)(F)C(F)(F)F (centres undefined),5.37% (inactive)
10,O=C(NCCNS(=O)(=O)c1ccc(Cl)cc1)c1cc(OCC(F)(F)F)ccc1OCC(F)(F)F,0.75% (inactive)
11,c1coc(-c2cc(C3CCNCC3)[nH]n2)c1,10.6% (inactive)
12,CC(Oc1ccccc1)C(=O)N=C1SC2CS(=O)(=O)CC2N1Cc1ccc(F)cc1 (centres undefined),2.75% (inactive)
13,COc1cc(C(=O)OCC(=O)NCc2ccc(F)cc2)cc(NC(=O)c2cccs2)c1OC,12.9% (inactive)
14,COCCN(Cc1cc2cc3c(cc2nc1Cl)OCO3)C(=O)c1ccc(C)cc1,-6.89% (inactive)
15,CCc1ccc(CN2C(=O)c3ccccc3C2C(=O)NCc2cccnc2)cc1 (centres undefined),-8.38% (inactive)
16,OCCNc1nc(Nc2cccc(O)c2)nc2ccccc12,-3.51% (inactive)
17,COc1ccc(OC)c(Nc2nc(NCCO)c3ccccc3n2)c1,-0.87% (inactive)
18,CN1N=C(C(=O)Nc2ccc3c(c2)CCC3)CCC1=O,-2.98% (inactive)
19,COc1cccc(COc2ncnc3sccc23)c1,3.57% (inactive)
20,O=C(O)c1oc2ccccc2c1CN1CCN(c2ccccc2)CC1,-0.62% (inactive)
21,COc1ccc(OCC(=O)Nn2c(-c3cccc(OC)c3)nc3ccccc3c2=O)cc1,-2.54% (inactive)
22,COCCCn1c(SCC(=O)NC2CCCC2)nnc1-c1cccs1,7.9% (inactive)
23,COc1ccc(/C(O)=C/C(=O)C(=O)NNC(=O)c2ccccc2)cc1,12.4% (inactive)
24,Nc1ccccc1C(=O)NNC(=O)C(=O)/C=C(\O)c1ccccc1,3.15% (inactive)
25,COc1ccc(-c2nnc(OC)c3ccccc23)cc1,-2.2% (inactive)

row,Compound,inhibition
1,O=C(O)C1=C[C@H](c2csc3ccccc23)C[C@H](OCc2ccc(CO)cc2)O1,17.9% (inactive)
2,NS(=O)(=O)c1ccc(CCNC(=O)C2CCCO2)cc1 (centres undefined),-6.93% (inactive)
3,CC(C)N1C(=O)/C(=C\c2nc3ccccc3c(=O)n2-c2ccccc2)c2ccccc21,-1.3% (inactive)
4,COc1cc(C(C[N+](=O)[O-])c2c(N)n(C)c(=O)n(C)c2=O)ccc1O (centres undefined),-9.41% (inactive)
5,Cn1c(N)c(C(C[N+](=O)[O-])c2ccccc2Cl)c(=O)n(C)c1=O (centres undefined),16% (inactive)
6,Cc1c(CCC(=O)NCCCn2ccnc2)c(=O)oc2c(C)c3oc4c(c3cc12)CCCC4,2.2% (inactive)
7,Cc1ccccc1S(=O)(=O)Cc1ccc(C(=O)O)o1,-5.44% (inactive)
8,Cn1c(NC2CCCCC2)cc(=O)n(C)c1=O,-41.1% (inactive)
9,Cc1cc(C)cc(Nc2cc(=O)n(C3CCCCC3)c(=O)[nH]2)c1,3.88% (inactive)
10,O=C(O)c1ccccc1NCc1cccs1,-6.17% (inactive)
11,O=C(NNc1c2ccccc2nc2ccccc12)c1ccccc1Cl,5.14% (inactive)
12,Cc1cc(C(=O)Cn2nc(C(=O)O)c3ccccc3c2=O)c(C)n1CC(F)(F)F,-16% (inactive)
13,O=C(NNC(=O)C1CC=CCC1)c1cccc(Br)c1 (centres undefined),5.92% (inactive)
14,CCOc1cc(CN2CCc3c([nH]c4ccccc34)C2)ccc1OC,-1.33% (inactive)
15,CCCCCc1ccc(CC(=O)O)cc1,7.27% (inactive)
16,CCCCCCNC(=O)C(=O)NCCc1ccc(Cl)cc1,-2.68% (inactive)
17,Cc1[nH]c2ccccc2c1C(=O)CN1C(=O)C(=O)N(Cc2ccco2)C1=O,-2.82% (inactive)
18,CN(Cc1ccccc1)CC(O)COc1ccc(CNCc2cc3ccccc3s2)cc1 (centres undefined),5.91% (inactive)
19,CN(Cc1ccccc1)CC(O)COc1ccc(CNCc2cccnc2)cc1 (centres undefined),6.07% (inactive)
20,COc1ccc(OC(C)C(=O)NCc2cccnc2)cc1 (centres undefined),-6.99% (inactive)
21,O=C(Nc1cccc(Cl)c1)c1ccccc1,-1.86% (inactive)
22,O=C(Nc1ccc(Cl)c(Cl)c1)c1ccccc1,-28.6% (inactive)
23,COc1cc(C)ccc1N(CCCN1C(=O)c2cccc3cccc(c23)C1=O)C(=O)c1cccs1,-7.11% (inactive)
24,O=C1c2ccccc2NC(c2ccccc2O)N1c1ccc(F)cc1 (centres undefined),-11.4% (inactive)
25,CC1(C)Cc2c(cnn2-c2cccc(F)c2)C(NC(=O)c2ccc(=O)[nH]n2)C1 (centres undefined),2.67% (inactive)

row,Compound,inhibition
1,O=C(CCN1C(=O)c2ccccc2C1=O)Nn1cnnc1,-10.1% (inactive)
2,CC(=O)c1ccc(NC(=O)C2CCCN2S(=O)(=O)c2ccc(F)cc2)cc1 (centres undefined),0.38% (inactive)
3,O=S1(=O)CCOC[C@H](c2ccccc2)N1Cc1cccc(Cl)c1,9.33% (inactive)
4,C=CCc1cc(C)ccc1OCCCC(C(=O)OCC)C(=O)OCC,-4.53% (inactive)
5,CCCCOc1ccc(C)cc1CN(CCO)CCO,-0.81% (inactive)
6,Cc1cc(NC(=O)c2cccs2)n(-c2ccccc2)n1,-5.58% (inactive)
7,O=C(O)c1cn(-c2ccc(F)cc2)c(=O)c2ccccc12,-6.8% (inactive)
8,CCOC(=O)c1cn(-c2ccc([N+](=O)[O-])cc2)c2cc(Cl)c([N+](=O)[O-])cc2c1=O,-25.3% (inactive)
9,CNC(=O)C(=O)NCC1OCCN1S(=O)(=O)c1ccc([N+](=O)[O-])cc1 (centres undefined),0.4% (inactive)
10,CC(=O)c1c(C)[nH]c(C(=O)COC(=O)c2ccc3c(=O)n4c(nc3c2)CCC4)c1C,-1.34% (inactive)
11,Cc1ccc2nsnc2c1NC(=O)c1ccc([N+](=O)[O-])o1,1.72% (inactive)
12,Cc1cccc(NC(=O)c2ccc([N+](=O)[O-])o2)c1C,-7.49% (inactive)
13,CC(=O)c1ccc(NC(=O)c2ccc([N+](=O)[O-])o2)cc1,10.8% (inactive)
14,O=C(Nc1ccc(Cc2ccncc2)cc1)c1ccc(Br)o1,7.97% (inactive)
15,CCn1nnc(NC(=O)c2ccc(-c3ccccc3[N+](=O)[O-])o2)n1,11.3% (inactive)
16,O=C(Nc1c(Cl)ccc2nsnc12)c1ccco1,-5.33% (inactive)
17,Cc1ccccc1NC(=O)c1ccc([N+](=O)[O-])o1,11.6% (inactive)
18,CCn1nnc(NC(=O)c2ccc(Br)o2)n1,3.35% (inactive)
19,Cc1c(C(=O)N2CCC(N3CCSCC3)CC2)oc2c(F)cccc12,-3.19% (inactive)
20,Cc1cc(NC(=O)NCC(F)(F)F)no1,-7.59% (inactive)
21,CCN(CC)C(=O)c1sc2nc(N3CCOCC3)c3c(c2c1N)CCCC3,3.42% (inactive)
22,O=C(Nc1ccccc1Cl)NC1(C(=O)NCc2ccncc2)CCCCC1,9.06% (inactive)
23,CC(C)Cn1c(SCc2nc3ccccc3c(=O)[nH]2)nc2ccccc2c1=O,-7.91% (inactive)
24,Cc1sc(NC(=O)C2=COCCO2)nc1-c1ccc(F)cc1,-5.87% (inactive)
